The structures appear in SMILES notation. The whole screen tested about 420,000 compounds, of which about 64,000 (15%) were called active. About 27% were inconclusive and are not listed. Calls follow the shape of the dose curve; as a rule, active = well fitted inhibition curve with a large enough effect; inconclusive = small, poorly fitted or top-dose-only effect; inactive = flat fitted curve, though single readings scatter. A selection follows. A call without a number means that no potency is given here.
Potency is read from the fitted curve at half-maximal effect.

The assay can be described thus: qHTS for Inhibitors of human tyrosyl-DNA phosphodiesterase 1 (TDP1): qHTS in cells in absence of CPT. Also: nearly all actives have a fitted effect of over 55% in size. The settings on record: DT40 Tdp1-/- hTDP1 cells, no CPT, ATP luminescence, 48 h; activity change, negative = growth inhibition: at 46.2 µM (top of the series). In short, it runs like this:
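Growth of hTDP1-complemented DT40 Tdp1-knockout cells is measured by ATP luminescence after at least 48 hr compound exposure at 37 °C, with DMSO substituting for the 20 nM CPT used in the parallel screen.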
`Cc1cccc(-c2cnc(C(O)c3cc(C)cc(C)c3)[nH]2)c1` (stereo unspecified): the Potency entry was “inactive”.
Then `O=Cc1c(NCCCN2CCCC2=O)c2ccccc2[nH]c1=O`, with “inactive”; and `CCCc1ccc(OCc2ccc(C(=O)N/N=C/c3cccc([N+](=O)[O-])c3)o2)c(OC)c1`, with 6.51 µM (active); and `Cc1cccc(C)c1N1C(=O)CN(Cc2ccccc2)C1=S`, with “inactive”.
Turning to `Cc1ccccc1N1CC(C(=O)Nc2nnc(SCCC3OCCO3)s2)CC1=O` (stereo unspecified), the Potency result is “inactive”.
With `COc1ccc(/C=C2\SC(=S)N(CCC(=O)Nc3ccccn3)C2=O)cc1OC`, the Potency result is “inactive”.
As for `COc1cccc(-c2nnc(NC(=O)c3ccc(S(=O)(=O)N(CC(C)C)CC(C)C)cc3)o2)c1`, the Potency is 4.61 µM (active).
As to `Cc1cc(C)c(C#N)c(SCc2ccccc2C(=O)O)n1`, the Potency result was “inactive”.
Then `O=C(O)c1ccc(-n2nc(-c3ccccc3)c3ccccc3c2=O)cc1`, with “inactive”; and `CCOc1ccc(-n2c(O)c(/C=N/c3ccnn3Cc3ccncc3)c3ccccc3c2=O)cc1`, with “inactive”; and `COc1ccc(NC(=O)c2ccc(OC)cc2)cc1`, with “inactive”.
To `CC(C)c1ccc(NC(=O)C2CCCN(S(=O)(=O)c3cccnc3)C2)cc1` (stereo unspecified) belongs 7.31 µM (active).
Consider `N=c1ccn(CC(=O)NC(N)=O)c2ccccc12`, for which the Potency entry was “inactive”.
To `CC(=O)N(O)CCCCCNC(=O)CCC(=O)N(O)CCCCCNC(=O)CCC(=O)N(O)CCCCCNC(=O)CCC(=O)O` belongs “inactive”; to `COc1ccc(C(=O)NC2CCCc3c2cnn3-c2cccc(C)c2C)c(OC)n1` (stereo unspecified), 8.2 µM (active); to `COc1ccccc1OCCCCCCN1CCN(C)CC1`, “inactive”.
With `COC(C[C@@H]1O[C@@H]1C(=O)[C@@H](C)OCc1ccccc1)OC`, the Potency result was “inactive”.
Regarding `COc1ccc(NS(=O)(=O)c2cc3c(cc2C)N(C(C)=O)CCO3)cc1`, the Potency result is “inactive”.
As to `C/C(=N\Nc1ccc(S(N)(=O)=O)cc1[N+](=O)[O-])c1cccs1`, the Potency entry is “inactive”.
Turning to `CCCC(=O)Nc1nc2ccc(NC(=O)c3c(F)c(F)c(OC)c(F)c3F)cc2s1`, the Potency is 0.651 µM (active).
Consider `OCCC1CN(Cc2ccc(Oc3ncccn3)cc2)CCN1CCc1ccccc1` (stereo unspecified), for which the Potency result was “inactive”.
Consider `CCc1ccc(OCC(O)CN2CCN(CCO)CC2)cc1` (stereo unspecified), for which the Potency result was “inactive”.
For `O=C(NCc1csc(-c2cccs2)n1)C1CC1`, the Potency entry is “inactive”.
As to `O=C1CC2(CCCC2)C(=O)N1CN1CCN(S(=O)(=O)c2ccc(F)cc2F)CC1`, the Potency entry was “inactive”.
As to `CCCc1ccc(OCC(O)CN2CCN(C(=O)OCC)CC2)cc1` (stereo unspecified), the Potency entry is “inactive”.
Consider `CC(C)(C)OC(=O)N/N=C/c1ccc(C(=O)O)cc1`, for which the Potency result is “inactive”.
In the case of `O=C(COC(=O)Cc1ccc(Br)cc1)Nc1c(F)c(F)c(F)c(F)c1F`, the Potency entry was “inactive”.
To `Cc1cc(NC(=O)[C@H](C)NC(=O)c2ccco2)ccc1Br` belongs “inactive”; to `C[C@@H](C(=O)N1CCNCC1)n1cc(CCC(=O)O)nn1`, “inactive”.
As for `Cc1nc2ccccc2n1CC(O)c1ccccc1` (stereo unspecified), the Potency entry was “inactive”.
On to `Cc1ccc2cccc(S(=O)(=O)N3CCN(c4ccccc4F)CC3)c2n1`, for which the Potency entry is “inactive”.
Consider `O=C(Nc1cccc(F)c1)N1C2CCC1CC(O)(c1cccnc1)C2` (stereo unspecified), for which the Potency entry is “inactive”.
As for `O=C(OCc1nc2ccccc2[nH]1)C1CCCCC1`, the Potency entry is “inactive”.
As to `Oc1ccc(/C=N/Nc2nc(-c3ccccc3F)nc3ccccc23)c(O)c1`, the Potency is 7.31 µM (active).
Turning to `COc1cccc(NC(=S)C(C#N)=C2N(C)c3ccccc3N2C)c1`, the Potency entry is “inactive”.
Turning to `COc1ccccc1/C=N\Nc1cc(C)nc(-n2nc(C)cc2C)n1`, the Potency was 5.17 µM (active).
As for `CCCCN1C(=O)C(CC(=O)NCc2cccs2)CC(C(=O)N2CCCCCC2)=C1C` (stereo unspecified), the Potency result is “inactive”.
Regarding `COc1ccc(S(=O)(=O)NCC2CCCN(C(=O)c3occc3C)C2)cc1` (stereo unspecified), the Potency result was “inactive”.
As for `C=CCNC(=O)CCCOc1cccc(C)c1`, the Potency entry was “inactive”.
For the compound `Cc1ccc(/C(N)=N/OC(=O)COc2ccc(Cl)c(C)c2)cc1`, the Potency result was “inactive”.
For the compound `CCOc1ccc(Cn2c(SCCCCC#N)nc3c2c(=O)n(C)c(=O)n3C)cc1OCC`, the Potency result was “inactive”.
Consider `CCCC1=Nc2cc(C(=O)NCc3ccco3)ccc2Sc2ccccc21`, for which the Potency was 3.66 µM (active).
On to `C=CCc1cccc2cc(C(=O)N3CCN(C(=O)OCC)CC3)c(=O)oc12`, for which the Potency result is “inactive”.
In the case of `O=C1COc2ccc(S(=O)(=O)Nc3ccc(OC(F)(F)F)cc3)cc2N1`, the Potency entry is “inactive”.
On to `CC(CC(=O)N1CCN(S(=O)(=O)c2ccccc2)CC1)n1cncn1` (stereo unspecified), for which the Potency entry is “inactive”.
For the compound `Cc1nn(C)cc1C(=O)Nc1ccccc1Br`, the Potency result is “inactive”.
Then `O=[N+]([O-])c1ccc(C(S(=O)(=O)Cc2ccccc2)S(=O)(=O)Cc2ccccc2)cc1`, with 18.4 µM (active); and `CCOC(=O)c1nnn(CC(=O)NC(=O)Nc2ccccc2F)c1C(=O)OCC`, with “inactive”.
On to `CCN(CC(=O)NCc1ccc(Cl)cc1)C(=O)c1c(C)noc1C`, for which the Potency result was “inactive”.
For `Cn1c(=O)c2c(ncn2CC(=O)N/N=C/c2cn[nH]c2-c2ccc(F)cc2)n(C)c1=O`, the Potency result is “inactive”.
Turning to `CN(C)CCCNC(=O)c1ccc2[nH]c3ccccc3c2c1`, the Potency entry is “inactive”.
To `CCCNC(=O)C[C@@H]1CC[C@@H]2[C@H](COC[C@H](O)CN2C(=O)c2cc(Cl)cc(Cl)c2)O1` belongs “inactive”; to `Cc1cc(C(=O)CSc2nc(N)cc(=O)[nH]2)c(C)n1-c1cccc(F)c1`, 4.61 µM (active); to `CC1CCN(C(=O)/C(=C\c2ccccc2F)NC(=O)c2ccccc2)CC1`, “inactive”.
With `CC(C)(C)C(=O)OCc1nc(-c2ccc(O)c(O)c2)cs1`, the Potency is 20.6 µM (active).
As to `NS(=O)(=O)c1ccc(CCNC(=O)c2ccc(Cl)cc2[N+](=O)[O-])cc1`, the Potency result is “inactive”.
Consider `Cn1cc(Cl)c(C(=O)NNC(=S)Nc2cccc(Cl)c2)n1`, for which the Potency entry is “inactive”.
In the case of `CCOC(=O)C1=CCC(c2ccc(F)cc2)N(S(=O)(=O)c2ccc(C)cc2)C1` (stereo unspecified), the Potency is 18.4 µM (active).
In the case of `COCCSc1nnc(NC(=O)c2cc(OC)c(OC)cc2[N+](=O)[O-])s1`, the Potency result is “inactive”.
As to `CCN(CC)C(=O)CSc1nc2ccccc2n1CC(=O)N1CCN(c2ccccc2OC)CC1`, the Potency result is “inactive”.
Take `COCCCn1cc(CN2CC(N(C)C)CS2(=O)=O)nn1` (stereo unspecified): the Potency entry was “inactive”.
As to `COc1cccc(C(=O)c2cc3ccc(O)cc3oc2=O)c1`, the Potency result is “inactive”.
To `CC1(C(=O)Nc2ccccc2Br)CCN1C(=O)CC1CC1` (stereo unspecified) belongs “inactive”.
Then `O=C(Cc1ccc([N+](=O)[O-])cc1)Nc1ccc(C(=O)N2CCOCC2)cc1`, with “inactive”; and `NN=C(NN=Cc1ccccc1)c1ccccc1`, with 20.6 µM (active); and `NC(=O)Cc1ccc2sc(-c3ccccc3)nc2c1`, with “inactive”.

The values above are taken from PubChem BioAssay AID686978 (National Center for Advancing Translational Sciences (NCATS), 2013).
